# Where a name gives a salt, the structure may show the parent alone.
# System: Staphylococcus aureus Sa2 (MRSA, cystic fibrosis isolate)
# Assay: growth reduction vs untreated control (viable cell count); higher = stronger antibacterial activity; extreme values may be limits of the assay
# Conditions: 0.1 mM; 24 h
# Experimental: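 Single-dose screen of the MedChem Express Drug Repurposing Library (0.1 mM, 1% DMSO) against planktonic MRSA S. aureus Sa2 (CF isolate) in TSB in 96-well plates, 37 °C aerobic, 24 h. Assays were run in triplicate and repeated twice.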
row,SMILES,growth reduction [%]
1,COc1cc2c(cc1Cc1cccc(Cl)c1F)c(=O)c(C(=O)O)cn2[C@H](CO)C(C)C [Elvitegravir],100
2,CNCc1ccc(C)c(NC(=O)c2ccc(Nc3nc(-c4ccccc4)c4ccccc4n3)cc2)c1,100
3,CCN1CCN(Cc2ccc(-c3cc4c(N[C@H](C)c5ccccc5)ncnc4[nH]3)cc2)CC1,100
4,CC(OC(=O)c1ccc(Cc2c(O)c3ccccc3oc2=O)cc1)(C(F)(F)F)C(F)(F)F [Tecarfarin],100
5,C[C@]1(O)C[C@@H](c2nc(-c3ccc4ccc(-c5ccccc5)nc4c3)c3c(N)nccn32)C1 [Linsitinib],100
6,Nc1ccn([C@@H]2O[C@H](CO)[C@@H](O)C2(F)F)c(=O)n1 [Gemcitabine],100
7,O=C(O)CNC(=O)c1nc(Cl)c2ccccc2c1O,100
8,Fc1ccc2c(CCNCc3cccc(OCC(F)(F)C(F)F)c3)c[nH]c2c1 [Idalopirdine Hydrochloride],100
9,Cc1c(Cl)cccc1Nc1ccccc1C(=O)O [Tolfenamic Acid],99
10,Cc1nc(Nc2ccc(F)cc2)nc(N2CCc3ccccc3C2C)c1C (centres undefined) [Revaprazan (hydrochloride)],100
11,CN1CCN(c2ccc3nc(-c4c(N)c5c(F)cccc5[nH]c4=O)[nH]c3c2)CC1 [Dovitinib (lactate)],99
12,Cn1cnc([N+](=O)[O-])c1C[N+](C)(C)C/C=C/C(=O)Nc1cc2c(Nc3ccc(Cl)c(Br)c3)ncnc2cn1 [Tarloxotinib (bromide)],100
13,Cc1cc2c(cc1CC(=O)c1sccc1S(=O)(=O)Nc1onc(C)c1Cl)OCO2 [Sitaxsentan (sodium)],90
14,O=C(O)Cc1ccccc1Nc1c(Cl)cccc1Cl [Diclofenac (diethylamine)],100
15,COc1ccc(CN2CCN(C(c3ccc(F)cc3)c3ccc(F)cc3)CC2)c(OC)c1OC [Lomerizine dihydrochloride],98
16,CC1CS(=O)(=O)CCN1/N=C/c1ccc([N+](=O)[O-])o1 (centres undefined) [Nifurtimox],100
17,O=C(Nc1ncc(SCCN2CCCC2)s1)[C@]1(c2ccc(S(=O)(=O)C3CC3)cc2)C[C@H]1C1CCCCC1 [Globalagliatin],100
18,CCCCCc1ccc(C=CC(=O)Nc2ccccc2C(=O)O)cc1 [N-(p-amylcinnamoyl) Anthranilic Acid],100
19,CCCCCCCCOc1ccccc1C(=O)Nc1ccc(C(=O)OCC[N+](C)(CC)CC)cc1 [Otilonium (bromide)],100
20,CC(C)(C)c1ccc(C(O)CCCN2CCC(C(O)(c3ccccc3)c3ccccc3)CC2)cc1 (centres undefined) [Terfenadine],100
21,C=CCNc1c(O)cc2c(O)c1C[C@@H](C)C[C@H](OC)[C@H](O)[C@@H](C)/C=C(\C)[C@H](OC(N)=O)[C@@H](OC)/C=C\C=C(/C)C(=O)N2 [Retaspimycin (Hydrochloride)],100
22,C=CC(=O)N1CC[C@@H](Oc2nc(Nc3ccc(N4CCC(N5CCN(C)CC5)CC4)cc3)c(C(N)=O)nc2CC)C1 [Naquotinib (mesylate)],100
23,Cc1c(Cl)c(C)[n+]([O-])c(Cl)c1-c1noc(-c2cc(O)c(O)c([N+](=O)[O-])c2)n1 [Opicapone],100
24,CO[C@H](C(=O)[C@@H](O)[C@@H](C)O)[C@@H]1Cc2cc3cc(O[C@H]4C[C@@H](O[C@H]5C[C@@H](O)[C@H](O)[C@@H](C)O5)[C@H](O)[C@@H](C)O4)c(C)c(O)c3c(O)c2C(=O)[C@H]1O[C@H]1C[C@@H](O[C@H]2C[C@@H](O[C@H]3C[C@](C)(O)[C@H](O)[C@@H](C)O3)[C@@H](O)[C@@H](C)O2)[C@H](O)[C@@H](C)O1 [Plicamycin],100

# Reference: the supplement of paper PMC12024424
